Test results: article PMC5540273 (PLoS ONE, 2017)

Columns and labels:
Conditions in all cases: concentration: 1 μM,replicates: in singlicate; n = 1
TNNI3K = test system: TNNI3K
TRKA = test system: T1, TRKA
T1 construct: gene NTRK1

TRKB = test system: TRKB
TRKC = test system: T2, TRKC
T2 construct: gene NTRK3

TRPM6 = test system: TRPM6
TSSK1B = test system: TSSK1B
TSSK3 = test system: TSSK3
TTK = test system: TTK
TXK = test system: TXK
[1] = test system: TYK2(JH1domain-catalytic)
[2] = test system: TYK2(JH2domain-pseudokinase)
TYRO3 = test system: TYRO3
ULK1 = test system: ULK1
ULK2 = test system: ULK2
ULK3 = test system: ULK3
VEGFR2 = test system: T3, VEGFR2
T3 construct: gene KDR

VPS34 = test system: T4, VPS34
T4 construct: gene PIK3C3

VRK2 = test system: VRK2
WEE1 = test system: WEE1
WEE2 = test system: WEE2
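Note: KINOMEscan kinase panel screen.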

Row | SMILES | %Inh (TNNI3K) [%] | %Inh (TRKA) [%] | %Inh (TRKB) [%] | %Inh (TRKC) [%] | %Inh (TRPM6) [%] | %Inh (TSSK1B) [%] | %Inh (TSSK3) [%] | %Inh (TTK) [%] | %Inh (TXK) [%] | %Inh [1] [%] | %Inh [2] [%] | %Inh (TYRO3) [%] | %Inh (ULK1) [%] | %Inh (ULK2) [%] | %Inh (ULK3) [%] | %Inh (VEGFR2) [%] | %Inh (VPS34) [%] | %Inh (VRK2) [%] | %Inh (WEE1) [%] | %Inh (WEE2) [%]
1 | CCn1c(-c2nonc2N)nc2cncc(CNC3CCNCC3)c21.Cl [SB-747651] | 4 | 0 | 43 | 24 | 21 | 55 | 6 | 0 | 16 | 31 | 47 | 0 | 17 | 0 | 6 | 0 | 0 | 9 | 8 | 7
2 | FC(F)(F)c1cc(Br)cc(Nc2nccc(-c3cnn4ncccc34)n2)c1 [GW810578] | 66 | 48 | 0 | 1 | 0 | 5 | 5 | 41 | 7 | 0 | 89 | 0 | 21 | 20 | 12 | 40 | 64 | 4 | 5 | 70
3 | Cc1cccc2c(-c3ccncc3)c(-c3ccc(F)cc3)nn12.Cl [GW461487] | 8 | 37 | 0 | 0 | 0 | 4 | 15 | 0 | 0 | 7 | 0 | 0 | 0 | 0 | 1 | 0 | 18 | 0 | 8 | 11
4 | COC(=O)c1cccc(NC(=O)NC2CCN(c3ccnc(NCc4ccc(F)cc4)n3)CC2)c1 [GSK1379860] | 0 | 0 | 12 | 24 | 0 | 0 | 11 | 0 | 7 | 13 | 5 | 17 | 20 | 0 | 15 | 8 | 17 | 7 | 8 | 8
5 | C[C@@H](Oc1cc(-n2cnc3cc(-c4ccncc4)ccc32)sc1C(N)=O)c1ccccc1Cl [GSK479719] | 29 | 66 | 52 | 50 | 0 | 34 | 13 | 2 | 0 | 25 | 46 | 15 | 32 | 3 | 18 | 40 | 32 | 0 | 1 | 0
6 | CCN1CCN(CCCC(=O)Nc2n[nH]c3nc(-c4ccc(O)cc4)c(Br)cc23)CC1 [SB-731579] | 0 | 38 | 2 | 0 | 0 | 0 | 0 | 0 | 0 | 52 | 0 | 0 | 0 | 0 | 6 | 0 | 0 | 69 | 0 | 29
7 | Cn1ccc2ncnc(Oc3ccc(NC(=O)Nc4cncc(C(F)(F)F)c4)c(Cl)c3)c21 | 61 | 51 | 55 | 88 | 0 | 0 | 0 | 0 | 0 | 0 | 0 | 0 | 0 | 0 | 99.9 | 98.5 | 0 | 0 | 0 | 7
8 | C[C@@H]1CCN(C(=O)N2CCCC2)C[C@@H]1N(C)c1ncnc2[nH]ccc12 | 18 | 85 | 55 | 26 | 4 | 5 | 4 | 89 | 4 | 100 | 0 | 0 | 36 | 46 | 70 | 49 | 0 | 0 | 0 | 0
9 | CC(=O)c1c(-c2ccncc2)[nH]c(-c2ccncc2)c1C [GW493036] | 0 | 0 | 0 | 0 | 33 | 34 | 13 | 3 | 35 | 42 | 90 | 0 | 3 | 0 | 10 | 0 | 50 | 55 | 17 | 0
10 | O=C1NCCc2[nH]c(-c3ccncc3)cc21 | 0 | 10 | 19 | 14 | 0 | 0 | 0 | 1 | 2 | 80 | 41 | 0 | 25 | 32 | 18 | 25 | 25 | 19 | 13 | 0
11 | COc1cc2nccc(Nc3ccc(Oc4ccccc4)cc3)c2cc1OC.Cl [GI261656] | 0 | 11 | 6 | 6 | 58 | 0 | 11 | 0 | 19 | 4 | 12 | 0 | 0 | 0 | 0 | 23 | 10 | 5 | 0 | 0
12 | C[C@@H](Oc1cc(-n2cnc3ccc(-c4ccncc4)cc32)sc1C(N)=O)c1ccccc1Cl [GSK483724] | 6 | 57 | 7 | 18 | 34 | 29 | 17 | 34 | 11 | 18 | 42 | 0 | 6 | 0 | 7 | 8 | 96.4 | 0 | 46 | 1
13 | C[C@@H](Oc1cc(-n2cnc3cc(-c4cnn(C)c4)ccc32)sc1C(N)=O)c1ccccc1Cl [GSK580432] | 24 | 100 | 73 | 50 | 0 | 14 | 16 | 25 | 44 | 45 | 0 | 11 | 14 | 10 | 11 | 61 | 74 | 0 | 26 | 5
14 | COc1cccc(CNC(=O)NC2CCN(c3ccnc(Nc4cc(OC)c(OC)c(OC)c4)n3)C2)c1 (centres unmarked) [GSK1379765] | 0 | 52 | 7 | 55 | 0 | 0 | 18 | 22 | 0 | 54 | 43 | 0 | 0 | 0 | 90 | 13 | 0 | 0 | 30 | 9
15 | CCCC(=O)Nc1n[nH]c2ncccc12 [SB-601436] | 0 | 0 | 6 | 28 | 2 | 0 | 0 | 0 | 0 | 0 | 0 | 0 | 0 | 18 | 0 | 0 | 0 | 0 | 0 | 0
16 | Cn1ccc2ncnc(Oc3ccc(NC(=O)Nc4cccc(C(F)(F)F)c4)c(F)c3)c21 | 82 | 100 | 88 | 96.4 | 0 | 0 | 0 | 18 | 0 | 0 | 0 | 3 | 0 | 0 | 0 | 99.1 | 0 | 0 | 43 | 0
17 | Cc1ccc(C(=O)Nc2ccc(Oc3ccc4nc(NC(=O)C5CC5)cn4c3)c(F)c2)c(=O)n1-c1ccccc1 | 24 | 100 | 99.9 | 99 | 0 | 12 | 0 | 17 | 76 | 20 | 0 | 81 | 0 | 0 | 7 | 99.1 | 43 | 0 | 0 | 0
18 | Cc1cccc(-c2nc(Nc3ccncc3)c3sccc3n2)n1 [GW869641] | 7 | 6 | 6 | 5 | 38 | 0 | 24 | 27 | 0 | 20 | 75 | 0 | 43 | 29 | 45 | 35 | 32 | 39 | 20 | 11
19 | O=c1[nH]cc(-c2ccc(O)cc2)c2sc(-c3ccncc3)cc12 [GSK1033723] | 18 | 46 | 0 | 14 | 2 | 0 | 9 | 11 | 5 | 0 | 16 | 8 | 8 | 2 | 6 | 0 | 0 | 0 | 3 | 0
